# The supplement of paper PMC8728848
# The sample as a whole holds a higher share of the strongest signals than the screen did.
# B1: Intelectin-1a (Mus musculus) (protein)
# chain: AEWSHPQFEKAEENLDTNRWGNSFFSSLPRSCKEIKQEHTKAQDGLYFLRTKNGVIYQTFCDMTTAGGGWTLVASVHENNMRGKCTVGDRWSSQQGNRADYPEGDGNWANYNTFGSAEAATSDDYKNPGYFDIQAENLGIWHVPNKSPLHNWRKSSLLRYRTFTGFLQHLGHNLFGLYKKYPVKYGEGKCWTDNGPALPVVYDFGDARKTASYYSPSGQREFTAGYVQFRVFNNERAASALCAGVRVTGCNTEHHCIGGGGFFPEGNPVQCGDFASFDWDGYGTHNGYSSSRKITEAAVLLFYR
# B2: Banana lectin (Musa acuminata) (protein)
# chain: MNGAIKVGAWGGNGGSAFDMGPAYRIISVKIFSGDVVDGVDVTFTYYGKTETRHYGGSGGTPHEIVLQEGEYLVGMAGEVANYHGAVVLGKLGFSTNKKAYGPFGNTGGTPFSLPIAAGKISGFFGRGGKFLDAIGVYLEPLEHHHHHH
# Assays:
# Experiment in all cases: glycan array binding signal (z-score within array); higher = stronger binding
# Conditions in all cases: glycan notation: IUPAC condensed, linker removed
# [1] = target: Fuc(a1-2)Gal(b1-3)GlcNAc(b1-2)Man(a1-3)[Fuc(a1-2)Gal(b1-3)GlcNAc(b1-2)Man(a1-6)]Man(b1-4)GlcNAc(b1-4)[Fuc(a1-6)]GlcNAc
# Procedure, shortened: (§1)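 Glycan array data came from 3228 arrays in the Consortium for Functional Glycomics database, and only arrays with an available protein sequence were kept. Glycan names were put into IUPAC-condensed notation, and columns mapping to the same glycan were averaged. The binding signal is a within-array Z-score, averaged across arrays of one protein sequence run at different concentrations or buffers and across linkers. A negative Z-score can be read as non-binding.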
# [2] = target: Fuc(a1-2)Gal(b1-3)GlcNAc(b1-3)GalNAc
# Procedure, shortened: as §1
# [3] = target: Fuc(a1-2)Gal(b1-3)[Fuc(a1-4)]GlcNAc(b1-2)Man(a1-3)[Fuc(a1-2)Gal(b1-3)[Fuc(a1-4)]GlcNAc(b1-2)Man(a1-6)]Man(b1-4)GlcNAc(b1-4)GlcNAc
# Procedure, shortened: as §1
# [4] = target: Fuc(a1-2)Gal(b1-4)GlcNAc(b1-2)Man
# Procedure, shortened: as §1
# [5] = target: Fuc(a1-2)Gal(b1-4)GlcNAc(b1-2)Man(a1-3)[Fuc(a1-2)Gal(b1-4)GlcNAc(b1-2)Man(a1-6)]Man(b1-4)GlcNAc(b1-4)GlcNAc
# Procedure, shortened: as §1
# [6] = target: Fuc(a1-2)Gal(b1-4)GlcNAc(b1-3)[Fuc(a1-2)Gal(b1-4)GlcNAc(b1-6)]GalNAc
# Procedure, shortened: as §1
# [7] = target: Fuc(a1-2)Gal(b1-4)[Fuc(a1-3)]GlcNAc(b1-3)Gal(b1-4)[Fuc(a1-3)]GlcNAc
# Procedure, shortened: as §1
# Fuc(a1-2)Gal6S(b1-4)Glc = target: Fuc(a1-2)Gal6S(b1-4)Glc
# Procedure, shortened: as §1
# [8] = target: Fuc(a1-2)[Gal(a1-3)]Gal(b1-3)GlcNAc(b1-2)Man(a1-3)[Fuc(a1-2)[Gal(a1-3)]Gal(b1-3)GlcNAc(b1-2)Man(a1-6)]Man(b1-4)GlcNAc(b1-4)GlcNAc
# Procedure, shortened: as §1
# [9] = target: Fuc(a1-2)[Gal(a1-3)]Gal(b1-3)GlcNAc(b1-2)Man(a1-3)[Fuc(a1-2)[Gal(a1-3)]Gal(b1-3)GlcNAc(b1-2)Man(a1-6)]Man(b1-4)GlcNAc(b1-4)[Fuc(a1-6)]GlcNAc
# Procedure, shortened: as §1
# [10] = target: Fuc(a1-2)[Gal(a1-3)]Gal(b1-4)GlcNAc(b1-2)Man(a1-3)[Fuc(a1-2)[Gal(a1-3)]Gal(b1-4)GlcNAc(b1-2)Man(a1-6)]Man(b1-4)GlcNAc(b1-4)GlcNAc
# Procedure, shortened: as §1
# [11] = target: Fuc(a1-2)[GalNAc(a1-3)]Gal
# Procedure, shortened: as §1
# [12] = target: Fuc(a1-2)[GalNAc(a1-3)]Gal(b1-3)GlcNAc(b1-2)Man(a1-3)[Fuc(a1-2)[GalNAc(a1-3)]Gal(b1-3)GlcNAc(b1-2)Man(a1-6)]Man(b1-4)GlcNAc(b1-4)GlcNAc
# Procedure, shortened: as §1
# [13] = target: Fuc(a1-3)[Gal(b1-4)]GlcNAc(b1-6)[Neu5Ac(a2-3)Gal(b1-3)]GalNAc
# Procedure, shortened: as §1
# [14] = target: Fuc(a1-3)[GalNAc3S(b1-4)]GlcNAc
# Procedure, shortened: as §1
# [15] = target: Gal(a1-3)Gal(b1-3)GlcNAc(b1-2)Man(a1-3)[Gal(a1-3)Gal(b1-3)GlcNAc(b1-2)Man(a1-6)]Man(b1-4)GlcNAc(b1-4)GlcNAc
# Procedure, shortened: as §1
# [16] = target: Gal(a1-3)Gal(b1-3)GlcNAc(b1-3)GalNAc
# Procedure, shortened: as §1
# [17] = target: Gal(a1-3)Gal(b1-4)[Fuc(a1-3)]GlcNAc(b1-2)Man(a1-3)[Gal(a1-3)Gal(b1-4)[Fuc(a1-3)]GlcNAc(b1-2)Man(a1-6)]Man(b1-4)GlcNAc(b1-4)GlcNAc
# Procedure, shortened: as §1
# [18] = target: Gal(b1-3)GlcNAc(b1-3)Gal(b1-4)GlcNAc(b1-6)[Gal(b1-3)GlcNAc(b1-3)]Gal(b1-4)Glc
# Procedure, shortened: as §1
# [19] = target: Gal(b1-3)[Neu5Ac(a2-6)]GlcNAc(b1-6)Gal(b1-4)Glc
# Procedure, shortened: as §1
# Gal3S(b1-3)GlcNAc = target: Gal3S(b1-3)GlcNAc
# Procedure, shortened: as §1
# Gal3S(b1-4)Glc = target: Gal3S(b1-4)Glc
# Procedure, shortened: as §1
# Gal4S(b1-4)GlcNAc = target: Gal4S(b1-4)GlcNAc
# Procedure, shortened: as §1
# Gal6S(b1-4)Glc6S = target: Gal6S(b1-4)Glc6S
# Procedure, shortened: as §1
# [20] = target: GalNAc(a1-3)Fuc(a1-2)Gal(b1-4)GlcNAc(b1-3)[GalNAc(a1-3)Fuc(a1-2)Gal(b1-4)GlcNAc(b1-6)]GalNAc
# Procedure, shortened: as §1
# GalNAc(b1-3)Gal = target: GalNAc(b1-3)Gal
# Procedure, shortened: as §1
# [21] = target: Glc(a1-6)Glc(a1-6)Glc(a1-6)Glc
# Procedure, shortened: as §1
# GlcA(b1-3)Gal = target: GlcA(b1-3)Gal
# Procedure, shortened: as §1
# [22] = target: GlcNAc(a1-4)Gal(b1-4)GlcNAc(b1-3)Gal(b1-4)[Fuc(a1-3)]GlcNAc(b1-3)Gal(b1-4)[Fuc(a1-3)]GlcNAc
# Procedure, shortened: as §1
# [23] = target: GlcNAc(b1-3)Gal(b1-3)GalNAc
# Procedure, shortened: as §1
# [24] = target: GlcNAc(b1-4)Gal(b1-4)GlcNAc
# Procedure, shortened: as §1
# [25] = target: Neu5Ac(a2-3)Gal(b1-3)GlcNAc(b1-2)Man(a1-3)[GlcNAc(b1-4)][Neu5Ac(a2-3)Gal(b1-3)GlcNAc(b1-2)Man(a1-6)]Man(b1-4)GlcNAc(b1-4)GlcNAc
# Procedure, shortened: as §1
# [26] = target: Neu5Ac(a2-3)Gal(b1-3)GlcNAc(b1-3)GalNAc
# Procedure, shortened: as §1
# [27] = target: Neu5Ac(a2-3)Gal(b1-3)GlcNAc(b1-6)GalNAc
# Procedure, shortened: as §1
# [28] = target: Neu5Ac(a2-3)Gal(b1-3)[Neu5Ac(a2-6)]GalNAc
# Procedure, shortened: as §1
# [29] = target: Neu5Ac(a2-3)Gal(b1-4)GlcNAc
# Procedure, shortened: as §1
# [30] = target: Neu5Ac(a2-3)Gal(b1-4)GlcNAc(b1-3)Gal(b1-3)GlcNAc
# Procedure, shortened: as §1
# [31] = target: Neu5Ac(a2-3)Gal(b1-4)GlcNAc(b1-3)Gal(b1-4)[Fuc(a1-3)]GlcNAc
# Procedure, shortened: as §1
# [32] = target: Neu5Ac(a2-3)Gal(b1-4)[Fuc(a1-3)]GlcNAc(b1-3)GalNAc
# Procedure, shortened: as §1
# [33] = target: Neu5Ac(a2-6)Gal(b1-4)GlcNAc(b1-2)Man(a1-3)Man(b1-4)GlcNAc(b1-4)GlcNAc
# Procedure, shortened: as §1
# [34] = target: Neu5Ac(a2-6)Gal(b1-4)GlcNAc(b1-2)Man(a1-3)[Man(a1-6)]Man(b1-4)GlcNAc(b1-4)GlcNAc
# Procedure, shortened: as §1
# [35] = target: Neu5Ac(a2-6)Gal(b1-4)GlcNAc(b1-2)Man(a1-6)Man(b1-4)GlcNAc(b1-4)GlcNAc
# Procedure, shortened: as §1
# [36] = target: Neu5Ac(a2-6)Gal(b1-4)GlcNAc(b1-3)Gal(b1-4)GlcNAc(b1-3)Gal(b1-4)GlcNAc
# Procedure, shortened: as §1
# [37] = target: Neu5Ac(a2-8)Neu5Ac(a2-3)[GalNAc(b1-4)]Gal(b1-4)Glc
# Procedure, shortened: as §1
# [38] = target: Neu5Ac(a2-8)Neu5Ac(a2-8)Neu5Ac(a2-3)Gal(b1-4)Glc
# Procedure, shortened: as §1
# Neu5Gc(a2-3)Gal(b1-4)Glc = target: Neu5Gc(a2-3)Gal(b1-4)Glc
# Procedure, shortened: as §1
binder,measurement,setting,value
B1,glycan array binding signal (z-score),[1],-0.492
same,glycan array binding signal (z-score),[2],2.92
same,glycan array binding signal (z-score),[3],2.9
same,glycan array binding signal (z-score),[4],1.06
same,glycan array binding signal (z-score),[5],-0.329
same,glycan array binding signal (z-score),[6],-0.517
same,glycan array binding signal (z-score),[7],-1.05
same,glycan array binding signal (z-score),Fuc(a1-2)Gal6S(b1-4)Glc,1.88
same,glycan array binding signal (z-score),[8],0.954
same,glycan array binding signal (z-score),[9],3.73
same,glycan array binding signal (z-score),[10],-0.423
same,glycan array binding signal (z-score),[11],0.968
same,glycan array binding signal (z-score),[12],0.792
same,glycan array binding signal (z-score),[13],-0.328
same,glycan array binding signal (z-score),[14],0.115
same,glycan array binding signal (z-score),[15],2.64
same,glycan array binding signal (z-score),[16],-0.09
same,glycan array binding signal (z-score),[17],2.76
same,glycan array binding signal (z-score),[18],2.74
same,glycan array binding signal (z-score),[19],0.312
same,glycan array binding signal (z-score),Gal3S(b1-3)GlcNAc,-0.392
same,glycan array binding signal (z-score),Gal3S(b1-4)Glc,-0.304
same,glycan array binding signal (z-score),Gal4S(b1-4)GlcNAc,-0.354
same,glycan array binding signal (z-score),Gal6S(b1-4)Glc6S,-0.38
same,glycan array binding signal (z-score),[20],1.24
same,glycan array binding signal (z-score),GalNAc(b1-3)Gal,-0.938
same,glycan array binding signal (z-score),[21],-0.709
same,glycan array binding signal (z-score),GlcA(b1-3)Gal,0.662
same,glycan array binding signal (z-score),[22],5.84
same,glycan array binding signal (z-score),[23],-0.724
same,glycan array binding signal (z-score),[24],-0.454
same,glycan array binding signal (z-score),[25],-0.723
same,glycan array binding signal (z-score),[26],-0.237
same,glycan array binding signal (z-score),[27],0.808
same,glycan array binding signal (z-score),[28],-0.222
same,glycan array binding signal (z-score),[29],-1.12
same,glycan array binding signal (z-score),[30],-0.402
same,glycan array binding signal (z-score),[31],-0.8
same,glycan array binding signal (z-score),[32],6.37
same,glycan array binding signal (z-score),[33],0.578
same,glycan array binding signal (z-score),[34],3.98
same,glycan array binding signal (z-score),[35],-0.293
same,glycan array binding signal (z-score),[36],0.765
same,glycan array binding signal (z-score),[37],-0.791
same,glycan array binding signal (z-score),[38],-0.483
B2,glycan array binding signal (z-score),Neu5Gc(a2-3)Gal(b1-4)Glc,-0.209
